Compounds with a hit are over-represented: about 4% of the library has one in this group of screens.
Wnt act = Wnt/beta-catenin pathway activation; Wnt/beta-catenin reporter cell assay, activator, plate reader; activation, % at 9.35 µM; 300,000 tested, 1.2% active; AID 743398; in the data active means activation above about 30%, passing the limit was not always enough; inconclusive means no clear call, values can overlap the other calls;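 further: 0% = neutral control wells and 100% = positive control wells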
PAX8 inh HTS = lowers PAX8-driven luciferase in RMG-I cells; RMG-I TPO-luciferase reporter, SteadyGlo, 24 h; 360,000 tested, 1.2% active; inhibition, % at 12.6 µM;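 active means mean replicate inhibition at least 60% with every replicate also reaching 60%; inconclusive means only one of the two criteria is met; inactive means mean below 60% and not all replicates reaching 60%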;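 further: luciferase light reporting Pax8 driven TPO promoter activity; plate controls were median of neutral control wells for no effect and mitoxantrone controls for full effect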
MITF TRPM1 HTS = activators of MITF-driven TRPM1 promoter activity in SK-MEL-5 cells. activation, % at 12.5 µM. 300,000 tested, 0.75% active. SK-MEL-5 TRPM1-promoter luciferase, 24 h; % of positive control, neutral wells = 0;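 active means mean activation of at least 80% with every replicate also reaching 80%; inconclusive means mean reaches 80% but some replicate falls short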;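 further: 0% = neutral control wells and 100% = parthenolide positive control wells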
esBAF inh = inhibitors of esBAF chromatin remodeling in mouse ES cells; 350,000 tested, 2% active; reporter increase, % at 12.5 µM; Bmi1-luciferase knock-in reporter, 24 h; 100% = twice the neutral-well signal; in the data active means activation above about 40%; inconclusive means no clear call, values can overlap the other calls;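 further: 0% = median of the plate's neutral control wells and 100% = double that signal; a rise in the Bmi1 reporter signal indicates esBAF inhibition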
EWS-Fli block = EWS/Fli transcriptional activity inhibition; AID 651661; inhibition, % at 12.6 µM; A673 NR0B1-luciferase reporter, viability-normalised; 350,000 tested, 0.67% active;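 active means mean inhibition of at least 50% after viability correction, with every replicate also passing that limit; inconclusive means mean reaches 50% but only one of two replicates passes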;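 further: firefly luciferase signal divided by Alamar Blue viability fluorescence both relative to DMSO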
TRPM1 prom inh = reduces MITF-dependent TRPM1 promoter luciferase signal; SK-MEL-5 TRPM1 promoter luciferase, 24 h; inhibition, % at 12.5 µM; 330,000 tested, 0.83% active;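 active means mean inhibition across replicates of 60% or more, whatever share of single replicates reaches that level; inconclusive means some that reach 60%, reason not given; inactive means mean inhibition across replicates below 60%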
An asterisk follows results filed as active; ? = inconclusive; · = no result given; ! = not active in a repeat.

SMILES | Wnt act | PAX8 inh HTS | MITF TRPM1 HTS | esBAF inh | EWS-Fli block | TRPM1 prom inh
Nc1ncnc2c(C3OC(CO)C(O)C3O)c[nH]c12 (stereo unspecified) | -5.4 | 117.7* | -99.0 | · | 46.2 | ·
Cc1occc1C(=O)NCCc1cccc(Cl)c1 | · | · | 65.5 | 52.0* | · | -60.2
N/C(=N\OC(=O)Cc1ccccc1)c1ccccn1 | · | · | 6.6 | · | · | -7.0
COCC#Cc1cnc2c(c1)C(=O)N([C@H](C)CO)C[C@@H](C)[C@H](CN(C)Cc1ccc(F)cc1)O2 | · | · | · | -3.8 | -4.5 | ·
COc1ccc(C(=O)O/N=C(\N)c2ccccn2)c(OC)c1 | 7.4 | -4.7 | -4.1 | · | 25.3 | 8.7
O=C(C1CCC1)N1CC(=O)N2[C@@H](CO)[C@H](c3ccc(C#Cc4cccc(F)c4)cc3)[C@@H]2C1 | · | -4.8 | · | · | -4.3 | ·
COc1ccc(S(=O)(=O)Nc2ccc3c(c2)C(=O)N([C@H](C)CO)C[C@H](C)[C@@H](CN(C)S(=O)(=O)c2ccc(Cl)cc2)OCCCC[C@H](C)O3)cc1 | · | 78.5* | · | -1.2 | 5.3 | ·
O=C(Nc1ccc2c(c1)OCO2)c1cc(-c2ccccc2Cl)on1 | 20.0 | -165.9 | ? | 60.2* | -32.2 | -109.5
C[C@@H]1CN([C@@H](C)CO)C(=O)Cc2cc(NC(=O)Cc3ccccc3)ccc2O[C@H]1CN(C)Cc1ccc(Oc2ccccc2)cc1 | · | 71.7* | · | 1.8 | 4.2 | ·
CN(C)CCCNC(=O)[C@H]1[C@H](CO)[C@H]2Cn3c(ccc(-c4cccc(F)c4)c3=O)[C@H]2N1C | · | -22.1 | · | 0.4 | -6.6 | ·
CCCOc1cccc(C(=O)NC(=S)Nc2cccc(C(F)(F)F)c2)c1 | -1.4 | · | 6.7 | -3.3 | 9.5 | -9.3
O=S(=O)(N[C@H]1CC[C@H](CCn2cc(C3CC3)nn2)O[C@@H]1CO)c1ccc(Cl)cc1 | · | -1.8 | · | -0.6 | 5.2 | ·
Cc1noc(C)c1NC(=O)N[C@@H]1C=C[C@@H](CC(=O)NCc2ccc(Cl)c(Cl)c2)O[C@@H]1CO | · | 0.6 | · | 2.8 | 3.1 | ·
O=C(Nc1ccc2c(c1)OCO2)c1cncc(Br)c1 | · | · | 6.4 | 36.3 | · | -9.2
O=C(C[n+]1ccc(C(=O)N/N=C/c2ccc(OCc3ccccc3)cc2)cc1)c1ccccc1 | 15.2 | · | 134.2* | 12.7 | -56.9 | -128.9
CC(C)(C)C(=O)OCc1nc(-c2ccc(F)cc2)cs1 | 0.2 | -101.2 | 109.6* | ? | -0.2 | -105.2
O=C(c1ccc(F)cc1)c1ccc(-c2ccc(F)cc2)nc1 | 5.3 | -76.7 | 68.1 | 43.8* | -88.3 | -62.6
CO[C@H]1CN(C)C(=O)c2ccc(NC(=O)c3ccc4c(c3)OCO4)cc2OC[C@H](C)NC[C@@H]1C | · | -15.8 | · | -1.7 | -3.1 | ·
O=C(C1CCCCC1)N1CC2(C1)[C@@H](c1ccccc1)[C@H](CO)N2Cc1nccs1 | · | · | · | · | -3.2 | ·
C=C1C(=O)OC2CC1C(O)CC(C)=CCCC(C)=CC(O)CC2C (stereo unspecified) | -4.1 | 100.8* | · | · | 4.4 | 95.1*
CC(C)n1cnc2c(NCc3ccc(S(N)(=O)=O)cc3)nc(NCc3ccc(S(N)(=O)=O)cc3)nc21 | -1.2 | -3.7 | -6.9 | -5.0 | -0.5 | 8.0
O=C(c1ccc2c(c1)OCO2)N1CC2(C1)[C@@H](c1ccccc1)[C@@H](CO)N2C(=O)C1CC1 | · | -9.9 | · | · | -2.1 | ·
O=C(Nc1ccc2c(c1)OCO2)c1cc(-c2cccc(O)c2)on1 | 20.6 | -97.1 | 115.1* | 43.1* | -93.4 | -109.0
CC(=O)Nc1ccccc1C(=O)C(=O)Nc1ccc(C)c(F)c1 | -1.8 | 68.9* | 30.5 | · | -111.4 | -31.3
Cc1ccc(OCC(=O)Nc2sc3c(c2C#N)CCC3)cc1 | 12.4 | · | 111.0* | 35.1 | -93.1 | -108.0
SMILES | Wnt act | PAX8 inh HTS | MITF TRPM1 HTS | esBAF inh | EWS-Fli block | TRPM1 prom inh
CCCn1c(C)cc(C(=O)Cn2nnc3ccccc3c2=O)c1C | 46.3* | -82.4 | 67.0 | · | -6.9 | -73.1
CCCCC1C(=O)N(c2ccccc2)N(c2ccc(O)cc2)C1=O (stereo unspecified) | 0.5 | 26.8 | -95.6 | -19.5 | 45.5 | 96.1*
O=S(=O)(c1ccc(NC(=S)NCc2cccnc2)cc1)N1CCCCC1 | 46.6* | -9.8 | · | · | -2.0 | 8.1
Cc1nc2c(-c3ccc(Cl)cc3)cnn2c(N)c1-c1ccc(F)cc1 | -3.4 | -114.9 | · | -19.0 | 0.8 | ·
CN(C[C@@H]1N[C@H](CO)[C@H]1c1ccc(C2=CCCC2)cc1)C(=O)c1ccncc1 | · | -31.5 | · | -12.1 | 13.1 | ·
COc1ccc(NC(=O)Nc2ccc3c(c2)C(=O)N([C@H](C)CO)C[C@H](C)[C@@H](CN(C)S(=O)(=O)c2cn(C)cn2)OCCCC[C@@H](C)O3)cc1 | · | 4.9 | · | 2.5 | -20.7 | ·
Cc1ccn2cc(-c3ccc(NC(=O)c4ccco4)cc3)nc2c1 | 46.5* | -64.7 | 66.7 | -26.7 | · | -70.3
Cc1cccc(OCC(=O)O/N=C(\N)c2ccccn2)c1 | 12.4 | · | 98.6* | 38.3 | -80.7 | -94.2
COc1ccc(S(=O)(=O)Nc2ccc3c(c2)C(=O)N([C@@H](C)CO)C[C@H](C)[C@@H](CN(C)S(=O)(=O)c2ccc(Cl)cc2)OCCCC[C@@H](C)O3)cc1 | · | 67.5* | · | 6.5 | -5.8 | ·
Cc1cccc(S(=O)(=O)N2C[C@H]3[C@@H](c4ccccc42)[C@@H](CO)N3CC2CCOCC2)c1 | · | -3.3 | · | 2.2 | -3.1 | ·
Nc1c(-c2ccccc2)cnn1-c1ccccc1 | 28.2 | -140.4 | 79.0 | 22.8 | -74.7 | -79.4
C[C@H](CO)N1C[C@H](C)[C@@H](CN(C)Cc2ccc(Oc3ccccc3)cc2)Oc2ncc(-c3ccncc3)cc2C1=O | · | · | · | -2.8 | 29.5 | ·
COc1cc2c(oc(=O)c3cc(C)cc(OC)c32)c2c(C3OC(C)C(O)C(C)(O)C3O)ccc(O)c12 (stereo unspecified) | -2.2 | · | · | · | 37.1 | 65.1*
C[C@@H]1CN([C@H](C)CO)S(=O)(=O)c2ccc(C#C[C@@H](C)O)cc2O[C@@H]1CN(C)C(=O)C1CCC1 | · | · | · | 0.4 | 8.9 | ·
COc1ccc(S(=O)(=O)Nc2ccc3c(c2)C(=O)N([C@H](C)CO)C[C@H](C)[C@H](CN(C)C)OCCCC[C@H](C)O3)cc1 | · | -6.2 | · | · | · | ·
COCCNC(=O)c1cc(-c2ccc(OC)c(OC)c2)on1 | · | · | 11.7 | 11.6 | · | -10.1
O=C(C[C@@H]1C[C@H]2c3cc(NS(=O)(=O)c4ccc(F)cc4)ccc3O[C@H]2[C@H](CO)O1)NCc1ccc(Cl)cc1 | · | 77.9* | · | -27.3 | -15.2 | ·
COc1cccc2sc3cc(C#Cc4ccccn4)ccc3c(=O)c12 | 13.4 | -44.6 | 101.0* | ? | -95.0 | -98.7
CN(C)CCNc1ccc(-c2nn(C)c(=O)c3ccccc23)cc1[N+](=O)[O-] | -7.2 | 0.2 | 0.2 | · | 3.6 | 1.2
Cc1ccc(S(=O)(=O)Nc2ccc3c(c2)C(=O)N([C@H](C)CO)C[C@@H](C)[C@H](CN(C)S(=O)(=O)c2cn(C)cn2)OCCCC[C@@H](C)O3)cc1 | · | -5.5 | · | -6.4 | -5.2 | ·
CCCC(=O)N1CCN(c2ccc(NC(=O)c3ccc([N+](=O)[O-])o3)cc2)CC1 | -7.9 | 90.4* | -88.9 | · | 58.0* | 89.5*
O=C(c1cc(-c2cccc(Cl)c2)on1)N1CCOCC1 | -0.6 | -132.5 | 100.5* | 44.3* | -90.6 | -100.9
N/C(=N\N=C\c1ccc(O)c(O)c1)c1nonc1N | -1.4 | -89.6 | 60.8 | 65.1* | -67.7 | -63.3
Cc1noc(C)c1S(=O)(=O)Nc1ccc2c(c1)CC(=O)N([C@@H](C)CO)C[C@H](C)[C@@H](CN(C)Cc1ccc(Oc3ccccc3)cc1)O2 | · | -25.9 | · | -1.7 | 2.7 | ·

Source: PubChem BioAssay (Broad Institute)
